Test results from PubChem BioAssay AID1159580 (chemical genetic matrix, 2015).
Values joined by “and” are separate entries in the source; they are usually repeats but may differ in a detail not shown here. Identical values can stand only once. Hit rate of the full screen: of about 5,500 compounds, about 2,000 (36%) were called active. Not shown: some 18% with an inconclusive outcome. Rule as the data show it: active = normalized growth mostly below about 0.91 (no sharp cut-off); inconclusive = no clear call, values can overlap the other calls; inactive = mostly above about 0.92. The list shows a part of the results.

Experiment: chemical genetic growth profiling, strain panel (AID 1159580);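 also: tested at 20 µM; growth read once vehicle control cultures reached saturation at 30 °C; 1 = growth at the plate median or of vehicle wells; lower values mean less growth of the strain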
Settings: growth OD

Measured: normalized growth

COC(=O)C1=C(C)NC(C)=C(C(=O)OCCN(C)Cc2ccccc2)C1c1cccc([N+](=O)[O-])c1 (stereo unspecified)
inactive: S. cerevisiae deletion strains, locus YJR075W, strain HOC1, hits give low values 0.973 and 0.963 | S. cerevisiae deletion strains, locus YKL009W, strain mrt4, hits give low values 0.97 | S. cerevisiae deletion strains, locus YKL068W, hits give low values 0.994 | S. cerevisiae deletion strains, locus YKL085W, strain MDH1 (second series), hits give low values 0.993 | S. cerevisiae deletion strains, locus YKL085W, strain MDH1, hits give low values 0.993 | S. cerevisiae deletion strains, locus YKL160W, strain elf1, hits give low values 0.963 | S. cerevisiae deletion strains, locus YKL190W, strain CNB1, hits give low values 0.99 | S. cerevisiae deletion strains, locus YKR001C, strain vps1, hits give low values 1.01 | S. cerevisiae deletion strains, locus YKR026C, strain gcn3, hits give low values 0.97 | S. cerevisiae deletion strains, locus YKR091W, strain srl3, hits give low values 0.993 | S. cerevisiae deletion strains, locus YLL001W, strain dnm1, hits give low values 0.98 | S. cerevisiae deletion strains, locus YLL026W, hits give low values 0.998 | S. cerevisiae deletion strains, locus YLL041C, strain sdh2, hits give low values 0.968 | S. cerevisiae deletion strains, locus YLR027C, strain aat2, hits give low values 0.988 | S. cerevisiae deletion strains, locus YLR039C, strain RIC1, hits give low values 0.999 | S. cerevisiae deletion strains, locus YLR058C, strain SHM2, hits give low values 0.963 | S. cerevisiae deletion strains, locus YLR102C, strain apc9, hits give low values 0.987 | S. cerevisiae deletion strains, locus YLR113W, strain HOG1, hits give low values 0.93 | S. cerevisiae deletion strains, locus YLR221C, strain rsa3, hits give low values 0.982 | S. cerevisiae deletion strains, locus YLR258W, strain gsy2, hits give low values 0.973 | S. cerevisiae deletion strains, locus YLR262C, strain YPT6 (second series), hits give low values 0.952 | S. cerevisiae deletion strains, locus YLR262C, strain YPT6, hits give low values 0.947 | S. cerevisiae deletion strains, locus YLR268W, strain sec22, hits give low values 1 | S. cerevisiae deletion strains, locus YLR320W, strain mms22, hits give low values 0.986 | S. cerevisiae deletion strains, locus YLR330W, strain CHS5, hits give low values 0.993 | S. cerevisiae deletion strains, locus YLR342W, strain FKS1 (second series), hits give low values 0.957 | S. cerevisiae deletion strains, locus YLR342W, strain FKS1, hits give low values 0.996 | S. cerevisiae deletion strains, locus YLR357W, strain rsc2, hits give low values 0.965 | S. cerevisiae deletion strains, locus YLR370C, strain arc18, hits give low values 0.984 | S. cerevisiae deletion strains, locus YLR371W, strain rom2, hits give low values 0.967 | S. cerevisiae deletion strains, locus YLR384C, strain iki3, hits give low values 0.98 | S. cerevisiae deletion strains, locus YLR418C, strain cdc73, hits give low values 0.96 | S. cerevisiae deletion strains, locus YML016C, strain PPZ1, hits give low values 0.99 | S. cerevisiae deletion strains, locus YML032C, strain rad52, hits give low values 0.961 | S. cerevisiae deletion strains, locus YML120C, strain ndi1, hits give low values 1.02 | S. cerevisiae deletion strains, locus YML124C, strain tub3, hits give low values 0.992 | S. cerevisiae deletion strains, locus YMR058W, strain fet3, hits give low values 0.993 | S. cerevisiae deletion strains, locus YMR078C, strain ctf18, hits give low values 0.977 | S. cerevisiae deletion strains, locus YMR125W, strain sto1, hits give low values 0.978 | S. cerevisiae deletion strains, locus YMR129W, hits give low values 1 | S. cerevisiae deletion strains, locus YMR205C, strain PFK2, hits give low values 0.986 | S. cerevisiae deletion strains, locus YMR223W, strain ubp8, hits give low values 0.978 | S. cerevisiae deletion strains, locus YMR231W, strain pep5, hits give low values 0.998 | S. cerevisiae deletion strains, locus YMR263W, strain SAP30, hits give low values 0.988 | S. cerevisiae deletion strains, locus YMR307W, strain GAS1, hits give low values 0.744 | S. cerevisiae deletion strains, locus YNL067W, strain RPL9B, hits give low values 0.999 | S. cerevisiae deletion strains, locus YNL071W, strain lat1, hits give low values 0.97 | S. cerevisiae deletion strains, locus YNL128W, strain TEP1, hits give low values 0.987 and 1.05 | S. cerevisiae deletion strains, locus YNL153C, strain GIM3, hits give low values 0.98 | S. cerevisiae deletion strains, locus YNL175C, strain NOP13, hits give low values 1 | S. cerevisiae deletion strains, locus YNL183C, strain NPR1, hits give low values 0.923 | S. cerevisiae deletion strains, locus YNL197C, strain WHI3, hits give low values 1.02 | S. cerevisiae deletion strains, locus YNL209W, strain ssb2, hits give low values 0.978 | S. cerevisiae deletion strains, locus YNL224C, strain SQS1, hits give low values 0.993 | S. cerevisiae deletion strains, locus YNL233W, strain BNI4, hits give low values 0.981 | S. cerevisiae deletion strains, locus YNL248C, strain rpa49, hits give low values 0.968 | S. cerevisiae deletion strains, locus YNL250W, strain rad50, hits give low values 0.981 | S. cerevisiae deletion strains, locus YNL271C, strain bni1, hits give low values 1 | S. cerevisiae deletion strains, locus YNL298W, strain CLA4, hits give low values 0.996 | S. cerevisiae deletion strains, locus YNL307C, strain MCK1, hits give low values 0.968 | S. cerevisiae deletion strains, locus YNL322C, strain KRE1 (second series), hits give low values 0.996 | S. cerevisiae deletion strains, locus YNL322C, strain KRE1, hits give low values 0.995 | S. cerevisiae deletion strains, locus YNR049C, strain mso1, hits give low values 0.974 | S. cerevisiae deletion strains, locus YNR052C, strain pop2, hits give low values 0.999 | S. cerevisiae deletion strains, locus YOL006C, strain TOP1, hits give low values 1.01 | S. cerevisiae deletion strains, locus YOL012C, strain htz1 0.795 | S. cerevisiae deletion strains, locus YOL147C, strain pex11, hits give low values 0.99 | S. cerevisiae deletion strains, locus YOR001W, strain rrp6, hits give low values 0.994 | S. cerevisiae deletion strains, locus YOR061W, strain CKA2, hits give low values 0.964 | S. cerevisiae deletion strains, locus YOR069W, strain VPS5, hits give low values 1.01 | S. cerevisiae deletion strains, locus YOR070C, strain gyp1, hits give low values 0.979 | S. cerevisiae deletion strains, locus YOR080W, strain dia2, hits give low values 0.979 | S. cerevisiae deletion strains, locus YOR083W, strain WHI5 (second series), hits give low values 1.01 | S. cerevisiae deletion strains, locus YOR083W, strain WHI5, hits give low values 1 | S. cerevisiae deletion strains, locus YOR106W, strain vam3, hits give low values 0.971 | S. cerevisiae deletion strains, locus YOR136W, strain idh2, hits give low values 0.984 | S. cerevisiae deletion strains, locus YOR144C, strain elg1, hits give low values 0.999 | S. cerevisiae deletion strains, locus YOR184W, strain ser1, hits give low values 0.956 | S. cerevisiae deletion strains, locus YOR231W, strain MKK1, hits give low values 0.969 | S. cerevisiae deletion strains, locus YOR265W, strain rbl2, hits give low values 0.999 | S. cerevisiae deletion strains, locus YOR270C, strain vph1, hits give low values 0.939 | S. cerevisiae deletion strains, locus YOR290C, strain snf2, hits give low values 0.975 | S. cerevisiae deletion strains, locus YOR316C, strain cot1, hits give low values 0.98 | S. cerevisiae deletion strains, locus YPL051W, strain arl3, hits give low values 0.979 | S. cerevisiae deletion strains, locus YPL055C, strain LGE1, hits give low values 0.951 and 0.966 | S. cerevisiae deletion strains, locus YPL078C, strain atp4, hits give low values 0.995 | S. cerevisiae deletion strains, locus YPL106C, strain sse1, hits give low values 0.887 | S. cerevisiae deletion strains, locus YPL240C, strain hsp82, hits give low values 0.985 | S. cerevisiae deletion strains, locus YPL241C, strain CIN2, hits give low values 0.991 and 0.972 | S. cerevisiae deletion strains, locus YPL256C, strain CLN2, hits give low values 0.957 | S. cerevisiae deletion strains, locus YPR119W, strain clb2, hits give low values 0.984 | S. cerevisiae deletion strains, locus YPR141C, strain kar3, hits give low values 0.982 | S. cerevisiae deletion strains, locus YPR163C, strain tif3, hits give low values 0.996 | S. cerevisiae deletion strains, locus YPR167C, strain met16, hits give low values 0.988 | S. cerevisiae deletion strains, strain wtn01, hits give low values 0.981 | S. cerevisiae strains, strain wild type, hits give low values 0.998
